The text below walks through data of PubChem BioAssay (NCI).

Holding throughout (test): NCI-60 one-dose screen, 48 h (100 = growth as untreated, 0 = no growth, -100 = all killed)
Common to all, as to details: 10 µM unless noted

Test [1] deals with HCT-15 colon.
In test [2] the test system is HT29 colon.
Test [3] relates to SNB-75 CNS.
The subject of test [4] is SNB-19 CNS.
In test [5] the test system is U251 CNS.
Test [6] concerns PC-3 prostate.
The test system of test [7] is SK-MEL-5 melanoma.
Test [8] concerns UACC-62 melanoma.
Test [9] has as its system LOX IMVI melanoma.
Test [10] concerns SK-MEL-28 melanoma.
Test [11] deals with SK-MEL-2 melanoma.
Test [12] relates to EKVX NSCLC.
Test [13] has as its system SN12C renal.
Test [14] relates to UO-31 renal.
The test system of test [15] is TK-10 renal.
Test [16] deals with ACHN renal.
Test [17] deals with CAKI-1 renal.
Test [18] concerns A498 renal.
The test system of test [19] is CCRF-CEM leukemia.
In test [20] the test system is MOLT-4 leukemia.

About 83,000 compounds went through this panel and 20% of them were active in at least one assay; those are over-represented in the sample as a whole.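 Values shown are percent growth following 48 h exposure of cells in 96-well plates to a single concentration of compound; below 10 was considered active.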 A number with no mark means an inactive call. The source made the active and inactive calls.

With `CC(C)(C)CC(C)(C)Nc1c(-c2ccc3c(c2)OCO3)nc2cnccn12`, the growth in test [1] is 84.1%; in [2], 80%; in test [3], 67.5%; in [4], 90.9%; in test [5] it was 95.6%; in [6], 67%. Also, the growth in test [7] was 87.7%; in test [8], 66%; in test [9] it was 94%; in test [10], 94.3%; in test [11], 95.6%; in [12] it was 80.3%. The growth is 92.8% in test [13]; 63.1% in test [14]; 98.3% in [15]; 86.5% in [16]; 69.6% in [17]; 75.6% in test [18]. The growth in [19] is 89.1%; in [20], 69.4%.
Turning to `OC1(c2ccc(Cl)c(C(F)(F)F)c2)CCN(CCCC(c2ccc(F)cc2)c2ccc(F)cc2)CC1`, the growth in [1] was -78.5% (active); in test [2], -88.1% (active); in test [3], -66.3% (active); in [4], 12.1%; in test [5], -93.1% (active); in test [6], -65.5% (active). For the same compound, the growth in [7] was -93.5% (active); in test [8], -92.6% (active); in test [9], -96.1% (active); in test [10] it was -94.4% (active); in [11], -77.2% (active); in [12], -9.88% (active). Also, the growth in [13] is -91.3% (active); in test [14], -65.7% (active); in test [15], -50.7% (active); in test [16], -86.8% (active); in test [17] it was -68.7% (active); in test [18], -92.5% (active). Moreover, the growth in [19] was -39% (active); in test [20] it was -25.8% (active).
Turning to `O=S(=O)(NCCNc1nccc(-c2c(-c3ccc(F)c(O)c3)nc3sccn23)n1)c1ccccc1`, the growth in test [1] was 92.3%; in test [2] it was 64.6%; in [3], 137%; in [4], 113%; in test [5] it was 98.8%; in test [6], 67.8%. Besides, the growth in test [7] was 58.1%; in test [8] it was -0.791% (active); in test [9], 27.7%; in [10] it was 16.8%; in test [11], 12.7%; in test [12] it was 101%. In addition, the growth was 64.1% in test [13]; 49.9% in test [14]; 138% in test [15]; 57.5% in test [16]; 54.6% in [17]; 109% in test [18]. The growth in test [19] was 37.2%; in [20], 52.8%.
For `N/C(=N\N=C\c1cc2ccccc2s1)N/N=C/c1cc2ccccc2s1`, the growth is 105% in test [1]; 108% in [2]; 95.5% in [3]; 97% in [4]; 113% in test [5]; 97.4% in test [6]. The growth in test [7] was 98%; in test [8], 95.3%; in [9], 100%; in test [10], 106%; in test [11], 109%; in [12], 95.6%. The growth in test [13] is 96.9%; in test [14] it was 87.7%; in test [15] it was 115%; in [16], 107%; in test [17], 95.3%; in test [18], 96.5%. The values for the growth in test [19] and in [20] were 99.2% and 101%, respectively.
`COc1cc(NCCCN(CC(C)C)C2CCCC2)c2ncccc2c1`: the growth is 63.6% in test [1]; 71.8% in [2]; 71% in [3]; 84.6% in test [4]; 76.6% in [5]; 59.4% in test [6]. The growth is 72.2% in test [7]; 73.6% in test [8]; 58.7% in test [9]; 71.2% in test [10]; 100% in [11]; 89.9% in test [12]. Also, the growth is 61.9% in test [13]; 51% in [14]; 93.6% in test [15]; 41.7% in test [16]; 76% in test [17]; 37.1% in test [18]. The growth in test [19] was 54.1%; in [20] it was 71%.
Consider `O=c1nc2n(nc1/C=C/c1ccco1)CC(c1ccc(Cl)cc1)=NN2`, for which the growth in [1] was 135%; in [2], 109%; in [3], 91.6%; in test [4] it was 96.5%; in [5], 115%; in test [6], 97.6%. Moreover, the growth in test [7] was 99.9%; in test [8] it was 97.6%; in test [9] it was 113%; in [10] it was 120%; in test [11], 30.3%; in test [12] it was 72.1%. Moreover, the growth was 136% in test [13]; 64% in test [14]; 104% in test [15]; 122% in test [16]; 94% in test [17]; 107% in test [18]. Moreover, the growth in [19] is 98%; in [20], 84.2%.
Consider `COc1cc(-c2nc3occn3c2-c2ccnc(NCCNS(=O)(=O)c3ccc(Cl)cc3)n2)ccc1F`, for which the growth is 74.7% in test [1]; 53.1% in test [2]; 69.1% in test [3]; 91.6% in [4]; 90% in test [5]; 56.4% in [6]. The growth in test [7] is 66.1%; in [8], 57.1%; in test [9], 81.9%; in test [10], 102%; in [11] it was 71.9%; in test [12], 78.1%. Further, the growth in test [13] is 71.5%; in test [14], 36.4%; in [15] it was 89%; in test [16], 77.7%; in test [17], 60.9%; in test [18], 62.3%. In addition, the figures for the growth in test [19] and in test [20] were 60.9% and 54%, respectively.
As to `Cc1ccc2[nH]c(=S)n(-c3ccc(S(=O)(=O)Nc4ccc(Cl)nn4)cc3)c(=O)c2c1`, the growth is 101% in test [1]; 103% in [2]; 97.8% in [3]; 97.5% in test [4]; 100% in test [5]; 103% in [6]. Also, the growth in [7] is 101%; in [8], 98.5%; in test [9], 100%; in [10], 108%; in test [11], 106%; in [12], 97.8%. Moreover, the growth was 96.9% in test [13]; 85.2% in test [14]; 100% in [15]; 104% in test [16]; 90.6% in test [17]; 92.1% in [18]. Also, the growth in [19] and in test [20] was 100% in each case.
